As usually defined, the viability is a read-out of living cells in per cent, often relative to untreated cells.

The assay in a line: reversal of MRP1-mediated doxorubicin resistance, pilot screen, H69AR cells, doxorubicin co-treatment (AID 601). The following applies: H69AR cells + 2 uM doxorubicin, CellTiter-Glo, 72 h; measured here: viability with 2 uM doxorubicin; at 10 µM; stronger effect = lower value. Background: Cellular ATP, detected with luciferase, serves as a proxy for viable cell number.
With `O=C1OCCC1NC1=NCCC1` (stereo not given), the viability was found to be 87.1%.

Turning to `CN1C(=O)N(C)C(=O)C2(Cc3ccccc3N3CCOCC32)C1=O` (stereo not given), the viability worked out at 94%. For `O=c1[nH]c(=O)n(Cc2ccco2)c(O)c1C=NCCCn1ccnc1`, the viability is 94.8%. In the case of `CC1CCC(C(=O)NC(C(=O)N2CCC3(CC2)OCCO3)C(C)C)CC1` (stereo not given) it was 91%; in that of `COc1ccccc1N1CCN(Cc2cccc(OC)c2O)CC1`, 86.6%. As to `O=C1CC(c2ccccc2)CC(O)=C1C=NCCN1CCN(C(=O)Cc2ccccc2)CC1` (stereo not given), the viability was 94.8%. As for `OCCOCC#CCN1CCOCC1`, the viability is 89.9%. With `NC(=O)CSP(=O)(c1ccccc1)c1ccccc1`, the viability was found to be 92.3%. As to `CC1(C)C(c2ccccc2)=NC(c2cccnc2)N1O` (stereo not given), the viability was determined as 99.7%. As for `CCCCCCC(N)CC(=O)O` (stereo not given), the viability amounted to 89.6%. Regarding `CCN(CC)CCN=Cc1c(O)n(CCC2=CCCCC2)c(=O)[nH]c1=O`, the viability came out at 86.1%. In the case of `CCN1c2nc3c(C)cccn3c(=O)c2CC2(C(=O)N(C)C(=O)N(C)C2=O)C1C` (stereo not given), the viability turned out to be 87%. Take `C=CCn1c(O)c(C=NCCN(C)C)c(=O)[nH]c1=O`: the viability came to 94.1%. In the case of `Cc1ccccc1NC1=NCCCS1` it was 96.1%; in that of `CN1CCC(N(C)c2ncnc3ccc(Br)cc23)CC1`, 114%. In the case of `O=c1[nH]c(=O)n(Cc2ccccc2)c(O)c1C=NCCCO`, the viability was 89.9%.

Take `O=C1CC(N2CCC(n3c(=O)[nH]c4ccccc43)CC2)C(=O)N1c1ccc(F)cc1` (stereo not given): the viability was 100%. On to `Cc1cc(NC(=O)COC(=O)c2c(C)nn(Cc3ccccc3)c2Cl)no1`, for which the viability is 86%. With `CN(C)c1cc(N)c2c(n1)CCC2` (tested in a mixture with another compound), the viability came to 87.6%. Consider `c1ccc(C2CC3CC(c4ccco4)N2O3)cc1` (stereo not given), for which the viability is 90.9%. Turning to `c1cncc(CNC2=NCCCCC2)c1`, the viability was determined as 91.3%. As to `C=CCn1c(O)c(C(C)=NCc2cccnc2)c(=O)[nH]c1=O`, the viability came out at 87.4%. Under `NCCc1ccc(O)cc1` stands 92.1%; under `COc1ccc(C(=O)C(C)(C)NO)cc1`, 88.8%; under `CCOC(=O)c1cccc([P+](=O)O)c1`, 97.1%.

On to `O=C(CCCOc1ccc(Cl)cc1Cl)N1CCC2(CC1)OCCO2`, for which the viability came out at 81.5%.

For `CCCCOc1ccc(CN2CCN(CCO)CC2)cc1`, the viability amounted to 77.9%. As for `CSc1ccc(CNC2CN3CCC2CC3)cc1` (stereo not given), the viability stood at 81.8%. Regarding `CCCCn1c(O)c(C(C)=NCCc2ccccc2)c(=O)[nH]c1=O`, the viability turned out to be 95.9%.

Regarding `O=C(c1sc2ccccc2c1Cl)N1CCC2(CC1)OCCO2`, the viability was 102%. Consider `N#Cc1ccccc1Cn1cc(C(=O)c2ccco2)c2ccccc21`, for which the viability turned out to be 85%.

As to `COc1ccc(CC2C(=O)NC(=O)NC2=O)c(OC)c1`, the viability was determined as 101%. For the compound `CCCCn1c(O)c(C(CC)=Nc2cccc(C(=O)O)c2)c(=O)[nH]c1=O`, the viability stood at 92.6%. Under `COc1cc(C2NCc3ccccc3-n3cccc32)ccc1O` (stereo not given) stands 90.9%. In the case of `Cc1ccc(CS(=O)(=O)CCC(=O)N2CCC3(CC2)OCCO3)cc1`, the viability came out at 87.7%. As to `COc1cc(/C=N/n2cnnc2)ccc1OC(=O)N(C)C`, the viability amounted to 92.7%. For `CC#CP(=O)(OCC)C(O)(c1ccccc1)C(F)(F)F` (stereo not given), the viability came to 82.5%. Under `CCOC(=O)C(O)(c1ccc(N(CC)C(=O)OC)cc1)C(F)(F)F` (stereo not given) stands 88.3%. Consider `CC(C)(C)C(O)C(Oc1ccc(Cl)cc1)n1cncn1` (stereo not given), for which the viability worked out at 81.7%. In the case of `COC(=O)c1c(C)n(Cc2ccc3c(c2)OCO3)c2ccc(O)cc12` it was 100%.

The values are drawn from PubChem BioAssay.
